# Screening data: PubChem BioAssay, National Center for Advancing Translational Sciences (NCATS)
# Shown are actives, neighbours in structure and some others; about 11% of the full set was active somewhere.
# BAZ2B inh: blocks human BAZ2B | AlphaScreen BAZ2B-H3K14Ac peptide displacement | Potency, µM (highest dose often 114 µM), actives largely listed as inhibitors | actives 4.4% (n = 360,000) | AID 504333; further: nearly all actives have a fitted effect of over 60% in size
#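 Compounds, titrated to a top concentration of 110 uM, were incubated 30 min at room temperature with preformed BAZ2B/acetyl-K14 H3 peptide complex (50 nM each). Proximity signal was measured by AlphaScreen after 20 min with beads.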
# L3MBTL1 inh: inhibitors of human L3MBTL1. AlphaScreen L3MBTL1–H3K9me1 peptide binding. AID 485360. Potency, µM (top dose mostly 57.1 µM), most hits filed as inhibitors. Q9Y468. actives 0.66% (n = 230,000); further: nearly all actives have a fitted effect of over 60% in size
#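 Displacement of a biotinylated histone H3(1-15) peptide monomethylated at Lys9 (75 nM) from L3MBTL1 (50 nM) was measured by AlphaScreen after a 30 min room-temperature compound incubation; cefsulodin titration served as intraplate control.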
# HP1b binding inh: HP1-beta chromodomain-methylated histone interaction inhibition; P83916; AlphaScreen HP1-beta / biotin-H3K9me3 peptide binding; Potency, µM (titrated, usually from 114 µM), actives largely listed as inhibitors; actives 0.56% (n = 390,000); further: nearly all actives have a fitted effect of over 70% in size
# Target sequence (P83916 whole entry, looked up): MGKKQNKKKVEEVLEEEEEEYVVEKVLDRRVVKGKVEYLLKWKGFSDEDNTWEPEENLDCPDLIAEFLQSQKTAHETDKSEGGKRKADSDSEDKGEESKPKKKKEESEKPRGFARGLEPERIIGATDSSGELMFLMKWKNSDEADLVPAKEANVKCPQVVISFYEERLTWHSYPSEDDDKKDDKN
#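 Compound inhibition of the preformed complex between 50 nM HP1-beta and 50 nM biotinylated H3K9me3 peptide was read by AlphaScreen. Buffer was PBS pH 7.4 with 0.01% Tween-20. Incubations ran 30 min at room temperature, with 10 ug/mL donor/acceptor beads.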
# JMJD2A Tudor: blocks the human JMJD2A Tudor domain; O75164; AlphaScreen JMJD2A-Tudor / H3K4me3 peptide binding; Potency, µM (highest dose often 114 µM), actives largely listed as inhibitors; actives 4.4% (n = 390,000); AID 504339; further: nearly all actives have a fitted effect of over 50% in size
# G9a block: G9a (human) methyltransferase inhibition; Q96KQ7; G9a H3K9 monomethylation, AlphaScreen, 2 h; Potency, µM (titrated, usually from 102 µM), most hits filed as inhibitors; actives 8.8% (n = 350,000); further: nearly all actives have a fitted effect of over 75% in size
# Target sequence (Q96KQ7 913-1193 limits assumed): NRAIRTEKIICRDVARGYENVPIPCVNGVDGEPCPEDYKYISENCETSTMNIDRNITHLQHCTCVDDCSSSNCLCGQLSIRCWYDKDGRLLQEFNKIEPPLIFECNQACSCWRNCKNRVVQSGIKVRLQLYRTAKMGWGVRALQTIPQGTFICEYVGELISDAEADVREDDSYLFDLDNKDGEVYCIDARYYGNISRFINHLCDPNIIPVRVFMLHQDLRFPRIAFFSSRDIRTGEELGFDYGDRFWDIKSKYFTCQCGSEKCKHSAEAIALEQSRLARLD
#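 Compounds were preincubated with 20 nM G9a for 15 min, after which biotinylated H3K9 peptide (500 nM) and SAM (20 uM) started a 2 h room-temperature reaction. Monomethylated product was quantified by antibody-based AlphaScreen chemiluminescence.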
# Numbers stand for hits; i = inactive; ? = inconclusive; nt = no result shown; [ ] = remark or other dose. The call rests on the fitted dose curve; in most records, active means well fitted inhibition curve with a large enough effect; inconclusive means small, poorly fitted or top-dose-only effect; inactive means no such curve, though single readings can be large or run the other way.
SMILES,BAZ2B inh,L3MBTL1 inh,HP1b binding inh,JMJD2A Tudor,G9a block
S=c1[nH]nc(-c2ccco2)n1/N=C/c1cccc(Cl)c1,i,i,i,79µM,0.71µM
O=C(/C=C/c1ccccc1)OCc1ccccc1,nt,nt,nt,nt,i
CC(C)(C)C(=O)Nc1nnc2n1CCS2,i,nt,i,i,i
Cc1c(OC(=O)c2ccc([N+](=O)[O-])cc2)c2c(c[n+]1C)COC(C)(C)OC2,?,i,i,50.1µM,nt
O=C(NCC1CCCCC1)C1(CC2CC(c3ccc(Cl)cc3)=NO2)CCNCC1 (stereo not drawn),i,i,i,i,45µM
CCCN(C(=O)c1sc2nc3n(c(=O)c2c1C)CCCC3)c1ccccc1C,?,nt,i,i,?
Cc1ccc(N2CCN(S(=O)(=O)c3cc(Br)cc4c3N(C(=O)C3CC3)CC4)CC2C)cc1 (stereo not drawn),i,nt,i,i,i
CCOc1ccc(OCC(=O)OCC(=O)N2CCN(C(=O)c3ccco3)CC2)cc1,i,?,i,i,31.6µM
Cc1cc(C=C2C(=O)c3ccccc3C2=O)c(C)n1-c1cccc(C(=O)O)c1,?,nt,i,i,40µM
Cc1ccc(-c2nc(CCNC(=O)C(=O)Nc3c(C)cccc3C)cs2)cc1,i,nt,i,i,i
CC[C@H](C)[C@@H]1NC(=O)c2cc([N+](=O)[O-])cc(F)c2OCC[C@@H](C(N)=O)NC(=O)[C@H](CCCCN)NC1=O,i,i,i,i,?
CCOC(=O)c1cc(-c2ccccc2)n(CCC(=O)NCCc2ccccc2)c1C,?,nt,?,?,i
CC1CN(S(=O)(=O)c2ccc(C(=O)Nc3nnc(-c4ccccn4)o3)cc2)CC(C)O1 (stereo not drawn),nt,nt,i,89.1µM,i
CC1CCN(S(=O)(=O)c2ccc3c(c2)N(CC(=O)N(C)Cc2ccccc2)C(=O)CO3)CC1,i,nt,i,i,i
CS(=O)(=O)c1ccc(Sc2nc3ccccc3[nH]2)c([N+](=O)[O-])c1,?,i,i,11.2µM,?
Cc1ccc(CNC(=O)c2cc3c(=O)n(C)c4ccccc4c3n2C)cc1,i,nt,i,i,i
C[C@](Cc1ccc(O)c(O)c1)(NN)C(=O)O,nt,nt,nt,nt,2.24µM
CC(C)(C)OC(=O)N1CCC(c2c(C(=O)N3CCN(c4ccccc4F)CC3)cnn2-c2ccccc2Cl)CC1,i,nt,i,i,?
CCSc1nnc(-c2ccc(S(=O)(=O)N3CCOCC3)cc2)n1CC1CCCO1 (stereo not drawn),i,i,i,i,i
Cc1cccc2sc(NNC(=O)c3cc(-c4cccs4)nc4ccccc34)nc12,3.55µM,?,i,?,31.6µM
COC(=O)/C=c1\sc2ncnn2c1=O,i,i,?,20µM,3.2µM
COc1ccc(CC(=O)OCN2C(=O)c3ccccc3C2=O)cc1,i,i,i,i,i
Cc1ncc(CO)c2c1Oc1nc(-c3ccccc3F)nc(SCC(=O)N3CCCCC3)c1C2,?,nt,i,i,i
O=c1c(C(c2ccc(O)cc2)c2c(O)nc3n(c2=O)CCCS3)c(O)nc2n1CCCS2,i,i,i,?,?
COc1ccc(CNC(=O)CCC(=O)N2CCSc3ccccc32)cc1,i,nt,i,i,i
SMILES,BAZ2B inh,L3MBTL1 inh,HP1b binding inh,JMJD2A Tudor,G9a block
N#Cc1c2ccc(OCC(=O)NCc3ccco3)cc2n2ccccc12,i,nt,i,i,i[2.33 µM]
CC(=O)COC(=O)C1CCN(S(=O)(=O)c2cc([N+](=O)[O-])ccc2Cl)CC1,50µM,28µM,i,56µM,?
CCC(C)(C)n1nnnc1C(c1cc2ccc(OC)cc2[nH]c1=O)N1CCc2ccccc21 (stereo not drawn),?,i,i,?,13µM
CCN(CC)CCN1C(=O)c2oc3ccccc3c(=O)c2C1c1cccc(Br)c1 (stereo not drawn),i,i,i,i,50.1µM
COCCNc1ncnc2ccc(-c3ccccc3C)cc12,nt,nt,nt,nt,i[0.501 µM]
COc1ccc(NC(=O)C(c2ccccn2)N(C(C)=O)c2ccc(C)cc2)cc1 (stereo not drawn),i,i,i,i,i
CCN(C(=O)CN1C(=O)CN(C)C1=O)c1cccc2ccccc12,nt,i,i,i,nt
O=C1c2[nH]nc(-c3ccccc3)c2C(c2ccccc2)N1c1cccc(C(F)(F)F)c1 (stereo not drawn),i,nt,i,i,i
Cc1csc2nc(CNC(=O)CCC(=O)O)cn12,i,i,i,i,50.1µM
COC(=O)c1cc2c(-c3ccccc3)cc3ccccn3c-2c1C(=O)OC,12.6µM,nt,?,44.7µM,12.6µM
COc1ccccc1NC(=O)COC(=O)c1ccc(S(=O)(=O)NCc2ccco2)cc1,?,i,i,i,i[12.7 µM]
COCCc1nn2c(=O)cc(COC(=O)C(c3ccccc3)c3ccccc3)nc2s1,i,nt,i,i,i
O=C(CSc1ncc(C(=O)O)n1-c1ccc(F)cc1)NCc1ccc2c(c1)OCO2,i,i,i,i,45µM
COc1ccc(-n2c(=S)[nH]c3cc(C(=O)NCc4ccccc4)ccc3c2=O)c(OC)c1,i,nt,i,i,22.4µM
COCCn1c(=S)[nH]c2cc(OC)c(OC)cc2c1=O,i,i,i,89.1µM,?
Cc1ccc(N(C)C(=O)c2sc3nc4n(c(=O)c3c2C)CCCC4)cc1C,i,nt,i,i,i
COc1ccc(S(=O)(=O)/N=C2/NC(=O)/C(=C\c3cc(OC)c(OC)cc3[N+](=O)[O-])S2)cc1,?,nt,i,i,i
O=C(O)c1cnn(-c2ccccc2)c1-c1ccncc1,?,nt,i,i,50.1µM
O=C(O)c1ccc(N=N/C(=N\Nc2ccc(C(=O)O)cc2)c2ccccc2)cc1,28µM,?,?,50µM,?
CC(=O)Nc1ccc(S(=O)(=O)NC2CC(=O)N(c3ccc(C)c(C)c3)C2)cc1 (stereo not drawn),i,i,i,i,i
CN(C)c1cc[n+](CC(=O)Nc2ccc(Oc3ccccc3)cc2)cc1,i,i,i,i,i
O=[N+]([O-])/C(C(Cl)=C(Cl)Cl)=C(/NC1CC1)Sc1ccccc1,i,nt,i,?,40µM
Oc1ccccc1Nc1nc(NCc2ccco2)c2ccccc2n1,44.7µM,i,i,?,50.1µM
O=C(O)CCn1nnc(-c2cccs2)n1,79.4µM,i,i,i,?
O=C(NNC1=C(C(=O)C(F)(F)F)CCC1)c1cccnc1,i,i,i,i,i
SMILES,BAZ2B inh,L3MBTL1 inh,HP1b binding inh,JMJD2A Tudor,G9a block
CCCn1c(C)cc(/C=C(\C#N)C(=O)OCC(=O)Nc2ccc(OC)c(Cl)c2)c1C,i,i,i,i,i
FC(F)(F)c1cccc(N2CCC(N=CN3CCCCCC3)=N2)c1,40µM,nt,?,i[11.4 µM],40µM
COC(=O)CCSc1nc(N2CCOCC2)c2c(c1C#N)CC(C)(C)OC2,i,nt,i,i,i[2.33 µM]
COc1ccc(N2CCN(C(CNS(=O)(=O)c3c(C)cc(C)cc3C)c3ccco3)CC2)cc1 (stereo not drawn),32µM,nt,i,22µM,7.1µM
Cc1cc(Cl)c(OCCCn2ccnc2)c(Br)c1,50µM,i,?,22µM,?
CCCCC(=O)OCc1c(-c2cccc(OC)c2)ncc2ccccc12,i,i,i,i,i[0.501 µM]
CCOc1ccc(-c2nn3c(-c4cc(-c5ccccc5)n[nH]4)nnc3s2)cc1,nt,nt,i,i,nt
